RAM inhibit: inhibitors of the yeast RAM network | S. cerevisiae dse1pr::URA3 reporter, 5-FOA growth OD615, 2 d; analog-sensitive cbk1-as2 kinase mutant strain | inhibition, % at 50 µM | actives 1.8% (n = 190,000) | AID 868;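 active = inhibition above a set limit, 3 SD over mean compound inhibition, cut at about 8.4% in these data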;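 note: 0% = DMSO-only wells with no growth and 100% = 10 µM 1-NA-PP1 full growth; inhibition rescues growth on 5-FOA so higher OD means more RAM inhibition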
Lmaj promast: Leishmania major promastigote growth inhibition; Leishmania major promastigotes, resazurin fluorescence viability; inhibition, % at 10 µM; actives 9% (n = 200,000); in the data active = inhibition above about 50%;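 note: promastigotes grown with compound for 44 hours at 28 °C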
CHOP inhibitor: inhibitors of CHOP induction in ER stress response | actives 3.8% (n = 220,000) | CHO-K1 CHOP-promoter luciferase, tunicamycin-induced, 15-18 h | inhibition, % at 10 µM;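 active = compounds that reduced the stress-induced luciferase reporter signal by more than about 70% of percent inhibition, limit read from the data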;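 note: 0% = tunicamycin plus vehicle and 100% = wells without tunicamycin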
WT yeast gro inh: growth inhibition of WT yeast, mitochondrial fusion screen. inhibition, % at 10 µM. AID 1362. actives 2.1% (n = 190,000). mitochondrial fusion phenotypic screen, WT strain; in the data active = inhibition above about 58%; tested in S. cerevisiae
The depositor's hits bear a star; x = no result given; ! = not active in a repeat. The list is not random: actives were taken first. Their share in the collection is about 13%.

SMILES | RAM inhibit | Lmaj promast | CHOP inhibitor | WT yeast gro inh
C=CCSc1nnc(-c2cc3c(s2)-c2ccccc2CC3)o1 | 1.7 | -4.2 | -0.8 | 65.7*
COc1ccc(-c2cc(C(=O)NCc3ccc(Cl)cc3)no2)cc1OC | 2.9 | 0.6 | 73.3* | -4.3
COc1ccc(C(=O)C2CCCN(Cc3c(C)[nH]c4ccccc34)C2)c(OC)c1 (stereo unspecified) | -0.9 | 97.0* | 20.0 | -1.7
Cc1ccc(-n2cc(-c3ccccc3)c3c(N4CCOCC4)ncnc32)cc1 | 0.5 | 13.8 | 68.9 | 71.5*
Cc1ccc(NC(=O)CCn2nnc3ccccc32)cc1 | 1.8 | 0.7 | -25.9 | -8.8
COc1ccc(N2CCN(CC(=O)Nc3c(C)cc(C)cc3C)CC2)cc1 | 0.8 | 78.9* | 45.0 | 16.6
NC(=O)CC[C@H](NC(=O)OCc1ccccc1)C(=O)OCc1ccc(Cl)cc1 | 2.8 | 20.6 | 60.7 | -0.6
COC(=O)C(Cc1ccccc1)NS(=O)(=O)c1ccc(F)cc1Br (stereo unspecified) | x | x | 5.7 | x
CCc1ccc(NC(=O)Cc2c(C(=O)O)n(C)c3ccccc23)cc1 | 4.2 | -6.4 | 25.0 | -1.8
O=C(NCC1CCN(S(=O)(=O)c2ccccc2)CC1)Nc1ccccc1 | x | x | -4.4 | x
COc1ccc(N=c2cc(-c3ccc(O)cc3)oc3ccccc23)cc1 | 2.0 | 81.3* | 65.2 | 25.2
CC(=O)N1c2c(ccc3ccccc23)C(C)CC12CCCCC2 (stereo unspecified) | 2.5 | 0.3 | -19.9 | 49.5
O=C(CN(c1ccc2c(c1)OCCO2)S(=O)(=O)c1ccccc1)NCc1ccco1 | 2.5 | 92.0* | -7.0 | -21.6
CC(C)c1ccccc1NC(=O)CNCCc1ccc(C(F)(F)F)cc1 | x | x | 75.8* | x
O=C(CSc1nc(-c2ccccc2)c(-c2ccccc2)[nH]1)Nc1nccs1 | 6.0 | 97.6* | -0.4 | 42.9
Cc1ccc(NC(=O)c2c(C(F)(F)F)nn(C)c2SCc2cccc(C(F)(F)F)c2)cc1C | 7.7 | 4.8 | 59.0 | 38.9
O=C(COc1cccc2ccccc12)N1c2ccccc2CCc2ccccc21 | 2.0 | -12.8 | 73.5* | 0.4
CC1(C)CCC(NC(=O)[C@@H](N)CCC(=O)O)CC1 | x | x | 18.8 | x
CC(NC(=O)C(Cc1ccccc1)NC(=O)c1ccccc1)C(=O)O (stereo unspecified) | 0.2 | 84.8* | -4.0 | -9.2
COc1ccccc1-n1nnnc1SCC(=O)Nc1cc(C)on1 | 1.4 | 1.6 | 70.2* | x
O=C(COC(=O)/C=C/C(=O)N1CCN(c2ccccc2)CC1)NC(c1ccccc1)c1ccccc1 | 3.8 | 1.9 | -6.3 | -2.5
CC(C)c1ccc(S(=O)(=O)Nc2ccc(SC(F)F)cc2)cc1 | 5.2 | -9.6 | 101.1* | 85.0*
Cc1nc(-c2ccccc2)sc1C(=O)NN | -0.2 | -3.5 | 0.1 | -10.9
CCOC(=O)C1CCN(C(=S)NC2CC3C=CC2C3)CC1 (stereo unspecified) | x | x | -3.0 | x
CC(C)c1ccc(NS(=O)(=O)c2ccc(Cl)nc2)cc1 | -1.1 | -1.3 | 53.4 | 24.5
SMILES | RAM inhibit | Lmaj promast | CHOP inhibitor | WT yeast gro inh
Cc1ccc(/C=[N+](\[O-])c2ccc(N(C)C)cc2)c2nsnc12 | 1.4 | 31.6 | -18.6 | 77.2*
Cc1ccc(C)c2sc(NC(=O)c3ccc(N4CCCCC4)c([N+](=O)[O-])c3)nc12 | 4.5 | 80.9* | 43.9 | 6.1
c1ccc(COc2cccc(CNn3cnnc3)c2)cc1 | 0.0 | 16.1 | -23.1 | 13.5
O=C(CSc1nc2ccccc2c(=O)n1-c1ccc(F)c(Cl)c1)Nc1cccc(S(=O)(=O)N2CCOCC2)c1 | 5.5 | 41.3 | 19.0 | 6.9
Cc1[nH]c2ccc(-c3nnc(SCC(=O)c4ccccc4F)o3)cc2c1C | 2.0 | 0.3 | 42.5 | 1.4
COC(=O)c1sccc1NC(=S)N1CCN(c2cccc(C)c2C)CC1 | 6.4 | -0.4 | 33.5 | 74.0*
CN1/C(=C\C(=O)c2cccs2)C(C)(C)c2ccccc21 | 2.4 | 22.1 | 27.3 | 72.2
COc1ccc(/C=C/C(=O)Nc2ccccc2C)cc1S(=O)(=O)N1CCOCC1 | x | x | -8.9 | x
O=C(CSc1nc2ccccc2c(=O)n1CCCN1CCOCC1)Nc1cccc(S(=O)(=O)N2CCCCCC2)c1 | 0.5 | 73.8* | 41.0 | -4.8
O=C(NCCc1ccccc1)C(c1cccs1)N(C(=O)CCl)c1ccc(Cl)cc1 (stereo unspecified) | 2.0 | 100.5* | 110.6* | 56.9
COc1cccc2sc(/N=C/N(C)C)nc12 | x | x | -15.0 | x
O=S(=O)(NCc1cc(-c2ccccc2Cl)no1)c1ccc(Cl)cc1 | 1.4 | -1.4 | 73.9* | 19.2
O=C(NCC1CCCCN1)c1cc(OCC(F)(F)F)ccc1OCC(F)(F)F (stereo unspecified) | 1.7 | -4.2 | 73.7*! | -0.3
Cc1cccc(C(C)(C)C)c1OCCN1CCCC1 | 0.6 | 5.7 | 19.5 | -2.6
COc1ccc(-c2c[n+]3c4n2CCCCC4=C(c2ccccc2)C3)cc1 | -0.9 | 100.5* | 17.7 | -10.1
CC1CCCN(C/C=C/c2ccccc2[N+](=O)[O-])C1 (stereo unspecified) | 0.9 | 87.9* | 7.5 | -4.3
CCOC(=O)Cc1cnc(NC(=O)NC(C(=O)OCC)(c2ccccc2)C(F)(F)F)s1 (stereo unspecified) | 1.9 | -4.9 | 84.8* | 2.2
O=C(O)CCC(NC(=O)C(Cc1ccc2c(c1)OCO2)NC(=O)c1ccccc1)C(=O)O (stereo unspecified) | 0.9 | 12.0 | 17.5 | 12.4
CC(C)CC(=O)OCC(=O)Nc1ccccc1Sc1ccccc1 | 1.3 | -6.0 | 83.5* | -2.1
O=C(NCCSCc1ccco1)Nc1cc(Cl)cc(Cl)c1 | x | x | 70.3* | x
COc1ccc(OC)c(-c2csc(NC(=O)CSc3ccc([N+](=O)[O-])cc3)n2)c1 | 3.6 | 85.3* | 46.3 | 32.6
C/C(=N\NC(=O)c1cccnc1)c1cccc([N+](=O)[O-])c1 | 0.6 | 0.7 | 5.0 | 8.1
O=C(CSc1nnnn1-c1ccccc1)Nc1ccc(Cl)cn1 | 2.0 | 6.6 | -6.0 | 17.8
CCOC(=O)Cn1nnnc1CN(CCc1ccccc1)Cc1cc2cc(CC)ccc2[nH]c1=O | 0.5 | 17.8 | 80.5* | 7.6
CCCNC(=O)Nc1ccsc1C(=O)OC | -1.1 | -3.9 | 35.1 | -7.3
SMILES | RAM inhibit | Lmaj promast | CHOP inhibitor | WT yeast gro inh
CCOc1ccc(C2N(c3ccc(F)cc3)C(=O)C3CCCN32)cc1OC (stereo unspecified) | 0.1 | -4.6 | 15.6 | 3.6
CCOc1ccc(NC(=O)Nc2cccc(C(=O)O)c2)cc1 | 1.1 | -9.4 | 93.2* | 11.2
CN1CCN(c2ccc(Cl)cc2NC(=O)c2cccc(S(=O)(=O)N(C)C)c2)CC1 | 2.1 | 98.7* | -0.9 | 9.4
O=C(O)C(CC1CCCCC1)N1CCS(=O)(=O)CC1 (stereo unspecified) | 0.3 | -6.7 | 20.0 | 6.2
CCCCC(c1nnnn1CS(=O)(=O)c1ccc(C)cc1)N1CCN(C)CC1 (stereo unspecified) | 2.8 | 3.8 | 3.4 | -3.7
Cc1ccc(-c2nnc(NC3CCCCC3)c3ccccc23)cc1S(=O)(=O)N1CCN(C)CC1 | -0.4 | 96.4* | 17.6 | 13.3
Cc1ccc(C2=NN(C(=O)CCl)C(c3cccs3)C2)o1 (stereo unspecified) | -0.4 | 90.3* | 84.1* | -25.8
CO/N=C/CC(=O)c1cnc(-c2ccc(Cl)cc2)s1 | 0.0 | 12.5 | 26.4 | 7.8

Screening results (PubChem BioAssay)
